Results taken from publication PMC5540273 (PLoS ONE, 2017).

Assays:
Conditions in all cases: concentration: 1 μM, replicates: in singlicate; n = 1
[1] = system: CAMK2G
[2] = system: CAMK4
[3] = system: CAMKK1
[4] = system: CAMKK2
[5] = system: CASK
[6] = system: T1, CDC2L1
T1 construct: gene CDK11B

[7] = system: CDC2L2
[8] = system: T2, CDC2L5
T2 construct: gene CDK13

[9] = system: T3, CDK11
T3 construct: gene CDK19

[10] = system: CDK2
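Also: KINOMEscan kinase panel screen.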

Row | SMILES | %Inh [1] | %Inh [2] | %Inh [3] | %Inh [4] | %Inh [5] | %Inh [6] | %Inh [7] | %Inh [8] | %Inh [9] | %Inh [10]
1 | COc1cc(Nc2ccnc3ccc(C(F)(F)F)cc23)cc(OC)c1OC [GW577382] | 12% | 10% | 15% | 0% | 25% | 0% | 17% | 0% | 19% | 4%
2 | O=C(NCCNc1ccnc(Nc2ccc(F)cc2)n1)Nc1ccc2c(c1)OCO2 [GSK1379882] | 21% | 0% | 10% | 15% | 18% | 9% | 20% | 0% | 10% | 0%
3 | CCc1nc(-c2cccc(C)c2)c(-c2ccncc2)s1 | 0% | 0% | 0% | 0% | 0% | 0% | 3% | 0% | 0% | 0%
4 | Nc1n[nH]c2ncc(-c3ccccc3)cc12 [SB-517081] | 11% | 0% | 0% | 0% | 24% | 0% | 5% | 0% | 0% | 0%
5 | COC(=O)c1c(-c2ccccc2)c2cc(C)ccc2c(=O)n1Cc1ccccc1 | 0% | 0% | 0% | 6% | 0% | 0% | 0% | 0% | 0% | 0%
6 | O=C(Nc1ccc2c(c1)OCO2)NC1CCN(c2ccnc(NCc3ccc(F)cc3)n2)CC1 [GSK1379859] | 22% | 0% | 0% | 25% | 0% | 0% | 6% | 0% | 53% | 0%
7 | CC(C)(C)c1ccc(C(=O)Nc2cn3cc(-c4ccccc4)ccc3n2)cc1 | 0% | 14% | 0% | 0% | 1% | 0% | 11% | 0% | 0% | 0%
8 | COc1cccc(C2=C(N(C)c3ccccc3)C(=O)NC2=O)c1 [SB-334865] | 9% | 0% | 0% | 0% | 30% | 43% | 27% | 0% | 0% | 3%
9 | O=c1cc(N2CCOCC2)nc2n(Cc3ccc(F)c(Cl)c3)ccn12 [GSK2297099] | 28% | 0% | 28% | 24% | 2% | 3% | 28% | 0% | 0% | 0%
10 | COc1cccc(-n2cnc3c(N)ncnc32)c1 [SKF-97416] | 8% | 4% | 4% | 6% | 20% | 0% | 2% | 36% | 1% | 4%
11 | CCC(=O)c1c(-c2ccccc2)c2cc(Cl)ccc2c(=O)n1Cc1cc(S(C)(=O)=O)n(CC(N)=O)n1 | 0% | 0% | 0% | 0% | 0% | 0% | 6% | 0% | 0% | 0%
12 | CCC(=O)c1c(-c2ccccc2)c2cc(Cl)ccc2c(=O)n1Cc1cc(S(C)(=O)=O)n(CCC(C)(C)O)n1 | 18% | 19% | 18% | 28% | 0% | 9% | 13% | 23% | 14% | 0%
13 | COc1cc2nccc(Nc3ccc(OCc4ccc(NC(C)=O)cc4)cc3)c2cc1OC.Cl [GW440135] | 9% | 0% | 11% | 1% | 0% | 0% | 0% | 0% | 34% | 0%
14 | O=C(Nc1n[nH]c2nc(-c3ccccc3)c(Br)cc12)C1CC1 [SB-708998] | 4% | 0% | 0% | 0% | 0% | 0% | 0% | 0% | 0% | 0%
15 | Cc1cccc(-c2cc(-c3c[nH]nc3-c3ccccn3)ccn2)c1 [GW679395] | 21% | 0% | 9% | 7% | 24% | 0% | 0% | 0% | 9% | 0%
16 | CCS(=O)c1ccc(-c2coc3ccc(-c4nnc(C)o4)cc23)cc1 (stereo not drawn) | 0% | 0% | 0% | 0% | 0% | 0% | 0% | 14% | 0% | 0%
17 | Cc1cc(Nc2nc(-c3cccc(C)n3)nc3ccccc23)ccn1 [GW872411] | 0% | 0% | 0% | 0% | 7% | 0% | 0% | 0% | 0% | 0%
18 | O=C1NC(=O)C(c2ccccc2)=C1Nc1cccc(O)c1 [SB-390534] | 13% | 0% | 0% | 0% | 1% | 0% | 0% | 1% | 0% | 2%
19 | Nc1ncnc2c1ncn2-c1cccc2ccccc12 [SKF-97184] | 0% | 38% | 0% | 0% | 22% | 0% | 11% | 26% | 23% | 0%
20 | FC(F)(F)c1ccc(-c2ncn(CCCN3CCOCC3)c2-c2ccncc2)cc1 [SB-217780] | 21% | 14% | 11% | 18% | 0% | 0% | 14% | 15% | 0% | 0%
21 | O=C(Nc1n[nH]c2cc(-c3ccccc3F)ccc12)C1CC1 [SB-733371] | 0% | 0% | 0% | 0% | 0% | 0% | 0% | 33% | 0% | 25%
